# Assay outcomes (PubChem BioAssay)
# NPR1 antag = antagonists of human natriuretic peptide receptor Npr1; P16066; Potency, µM (top dose mostly 46.3 µM), without a hit: at the highest dose activity change, negative = inhibition, most hits filed as inhibitors; hit rate 1.6% among 76,000; HEK293 hNpr1 GloSensor cGMP, ANP-stimulated luminescence; calls by dose curve; further: nearly all actives have a fitted effect of over 60% in size
#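 Compound pre-incubated 30 min at room temperature on GloSensor-loaded HEK293 cells stably carrying hNpr1 and the pGS-40F cGMP biosensor. Stimulation uses hNppA at 0.1 nM final; luminescence is taken at baseline and 20 min post-agonist.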
# FLuc inh = blocks purified firefly luciferase enzyme activity. hit rate 2.5% among 76,000. AID 1347043. Potency, µM (top dose mostly 115 µM), actives largely listed as inhibitors. purified P. pyralis luciferase, luminescence, biochemical; further: nearly all actives have a fitted effect of over 65% in size
#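 Purified P. pyralis luciferase (10nM final) in 50mM Tris acetate pH 7.5, 10mM Mg acetate, 0.01% Tween-20, 0.05% BSA with 10uM D-luciferin and 10uM ATP. Compounds titrated qHTS. Luminescence imaged on CCD.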
# 3T3 cytotox = kills NIH 3T3 cells; NIH 3T3 viability, CellTiter-Glo ATP luminescence, 48-72 h; Potency, µM (highest dose often 96.7 µM), for inactives: at the highest dose activity change, negative = cytotoxicity, actives largely listed as inhibitors; hit rate 4.3% among 94,000; further: nearly all actives have a fitted effect of over 55% in size
#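 ATP-dependent luminescence (CellTiter-Glo) served as the viability signal for NIH 3T3 cells treated with compound for 48 or 72 hr at 37 °C.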
# HEK293 tox = kills HEK 293 cells | Potency, µM (doses to about 115 µM), for inactives: at the highest dose activity change, negative = cytotoxicity, hits mostly inhibitors | hit rate 6.6% among 94,000 | HEK 293 viability, ATP luminescence (CellTiter-Glo), 48-72 h; further: nearly all actives have a fitted effect of over 60% in size
#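 250 HEK 293 cells/well; compound by pintool; incubated 48 or 72 hr at 37 degree Celsius; CellTiter-Glo added, 10 min RT, luminescence imaged.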
# GPT2 inh = inhibitors of human GPT2 alanine aminotransferase; AID 1671188; hit rate 0.25% among 100,000; Potency, µM (doses to about 57.7 µM), for inactives: at the top dose activity change, negative = inhibition, most hits filed as inhibitors; Q8TD30; Recombinant GPT2, coupled pyruvate oxidase/HRP Amplex Red fluorescence; further: nearly all actives have a fitted effect of over 60% in size
# Target sequence (Q8TD30 whole entry, looked up): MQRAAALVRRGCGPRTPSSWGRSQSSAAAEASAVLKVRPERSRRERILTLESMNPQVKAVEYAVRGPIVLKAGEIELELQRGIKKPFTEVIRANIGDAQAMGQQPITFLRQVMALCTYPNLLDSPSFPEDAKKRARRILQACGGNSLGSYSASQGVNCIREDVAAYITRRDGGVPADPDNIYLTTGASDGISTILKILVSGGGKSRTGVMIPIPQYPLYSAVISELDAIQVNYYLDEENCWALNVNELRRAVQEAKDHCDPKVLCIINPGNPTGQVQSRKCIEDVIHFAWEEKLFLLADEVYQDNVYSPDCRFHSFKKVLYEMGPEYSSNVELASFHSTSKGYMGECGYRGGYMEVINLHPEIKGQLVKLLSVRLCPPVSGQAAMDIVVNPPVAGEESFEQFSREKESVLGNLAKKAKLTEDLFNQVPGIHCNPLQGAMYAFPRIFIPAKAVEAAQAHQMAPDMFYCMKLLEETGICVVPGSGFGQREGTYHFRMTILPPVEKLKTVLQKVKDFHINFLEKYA
#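 Recombinant GPT2 (10ng/uL) with 250uM a-KG and 2mM L-alanine, 30 min at room temperature, in HEPES pH 7.5 buffer. Pyruvate detected by pyruvate oxidase/HRP/Amplex Red fluorescence after 30 min in the dark; AOA (50uM) as positive control.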
# Starred values were filed as active, the others as inactive; i = inactive; u = inconclusive; x = no result shown; [ ] = remark or other dose. Shown are actives, neighbours in structure and some others; about 10% of the full set was active somewhere. Unless noted, the call rests on the fitted dose curve; in most records, active means well fitted curve in the direction sought with a large enough effect; inconclusive means small, poorly fitted or top-dose-only effect, or another doubt; inactive means no such curve, though single readings can be large; an effect the other way counts as inactive or inconclusive. On the % scale 0 is the no-effect control and ±100 the full control effect; potency means the concentration at half of the fitted maximal effect.
SMILES,NPR1 antag,FLuc inh,3T3 cytotox,HEK293 tox,GPT2 inh
CN1C[C@@H](NC(=O)CC(C)(C)CC(=O)O)C[C@H]1c1nc(-c2ccc3ccccc3c2)no1,5%,u,-7%,i,-1%
O=C(c1ccc(F)cc1)N1CCn2c(nn(-c3cccc(Cl)c3)c2=O)C1,x,x,-11%,-11%,-10%
O=C1CN(S(=O)(=O)c2ccccc2)CC2(CCCCC2)N1CC1CC1,x,x,u,u,-12%
Fc1ccc2nc([C@H]3CCN(Cc4cccs4)C3)[nH]c2c1,u,40µM*,u,71µM*,-1%[88.5 µM]
Cc1nn(CCC#N)c(C)c1[C@@H]1C=C[C@@H](NC(=O)NCc2ccccc2)C1,1%[70.6 µM],i,-27%[174 µM],-7%[172 µM],-10%[88.5 µM]
COc1ccc(-c2cc(N3CCCN(C(=O)Cc4cccc(F)c4)CC3)n[nH]2)cc1,0%,i,u,40µM*,u
COc1ccc(NC(=O)N2CCc3c(C(=O)NC(C)C)cccc32)cc1,2.5µM*,0.28µM*,u,25µM*,i
CN1CCN(c2ccc3ncc(Nc4ccc5c(c4)OCCO5)n3n2)CC1,-1%[70.6 µM],i,u,u,-11%[88.5 µM]
COc1cccc(CNC(=O)c2ccc3c(c2)N(C(=O)c2ccc(F)cc2)CC3)c1,-11%,i,u,u,-38%
Cc1ccc(-c2ccccc2CN2CCN(C(=O)c3ccc(Cl)nc3)CC2)cc1Cl,x,x,35µM*,u,-4%
C=CCn1cc2c3c(cccc31)[C@H](CC(C)C)N[C@H](C(=O)NCc1ccccc1OC)C2,-5%[70.6 µM],i,25µM*,40µM*,-17%[88.5 µM]
O=C(Cc1cccs1)NC1CCCc2c1[nH]c1c(Cl)cccc21 (configuration not stated),-8%,i,32µM*,u,-1%
Cc1cccc(CC(=O)N2CCCN(c3cc(-c4ccc(Cl)cc4)[nH]n3)CC2)c1,u,i,40µM*,u,u
CCO[C@H]1CN(C(=O)CCCc2nc(-c3ccccc3OC)no2)C[C@@H]1O,-1%,i,-4%,-2%,1%[11.5 µM]
Cc1nn(-c2ccccc2)c2c1C(C(C)C)N(C1CCN(C(=O)C3CCCC3)C1)C2=O (configuration not stated),x,x,20µM*,u,x
CN1CCCCCC(O)c2cc(C(=O)NCCc3ccncc3)ccc21 (configuration not stated),2%,i,u,u,i
Clc1ccc(-c2cnc3n[nH]c(-c4ccccc4)c3n2)cc1,-11%[70.6 µM],i,28µM*,79µM*,1%[88.5 µM]
Cn1c(=O)c2nc(/C=C/c3cccc(Cl)c3)n(C)c2n(C)c1=O,x,x,x,x,2%[88.5 µM]
Cc1cc(Cn2cc3c4c(cccc42)[C@H](CC(C)C)N[C@H](C(=O)NCC2CC2)C3)no1,-6%[70.6 µM],i,89µM*,79µM*,0%[88.5 µM]
CN(C)CCn1nnnc1SCC1=C(C(=O)O)N2C(=O)[C@@H](NC(=O)Cc3csc(N)n3)[C@H]2SC1,x,x,x,x,18µM*
Cc1cc(CN(C)Cc2cn(-c3cccc(F)c3)nc2-c2ccc(C)o2)n[nH]1,-4%,u,u,45µM*,i
O=C(NC1CCN(Cc2cccc(-c3ccc(F)c(F)c3)c2)CC1)c1ccc(F)cc1,x,x,40µM*,40µM*,i
Cc1nnc2ccc(N3CCC(N[S+](=O)([O-])c4cccs4)CC3)nn12,x,x,u,-20%,x
Cc1ccc2c(C)c(C(=O)N3CC[C@H](O)[C@@H](O)C3)oc2c1,3%,i,-12%,-19%,i
CNC(=O)CCn1ncc2cc(OCc3ccccc3-c3ccc(F)cc3C)ccc21,-22%[70.6 µM],i,50µM*,u,3%[88.5 µM]
SMILES,NPR1 antag,FLuc inh,3T3 cytotox,HEK293 tox,GPT2 inh
Clc1cc(Cl)cc(NC2CNC2)c1,x,x,56µM*,63µM*,-10%[88.5 µM]
CC(C)(N)C(=O)N1CCN(c2nc(-c3ccccc3)nc3c2CCC3)CC1,-1%,i,u,50µM*,-7%
Cc1ccc(CNC(=O)c2ccc(-c3ccc(N4CCCCC4)nc3)cc2)o1,-15%,14µM*,-10%,u,-8%
O=C(NCc1ccncc1)[C@@H]1C[C@@H](c2ccc(F)cc2)N(CCOc2ccccc2)C1,-15%[70.6 µM],i,u,u,-8%[88.5 µM]
Cc1nn(-c2ccccc2)c2c1C(C)N(C1CCCN(C(=O)c3ccccc3Cl)C1)C2=O (configuration not stated),x,x,u,40µM*,x
O=C(C1CCCC1)N1CCCC2(CNc3ncccc3[S+](=O)([O-])N2)C1 (configuration not stated),x,x,i,-6%,x
C=CC(=O)Nc1cccc(Nc2nc(Nc3ccc(OCCOC)cc3)ncc2F)c1,x,x,x,x,i
CSCC(=O)N[C@H]1CCN2C(=O)N(c3ccc(C(C)C)cc3)C(=O)[C@@H]2C1,-1%[70.6 µM],32µM*,-29%[174 µM],-12%[172 µM],2%[88.5 µM]
Cc1ccc(-c2c(C(=O)NCCc3ccccc3)nc3sccn23)cc1,x,x,18µM*,45µM*,i
Cc1nn2c(c1-c1ccnn1C(C)C)N(Cc1ccc(O)cc1)CCC2,-7%[70.6 µM],i,u,u,i
CC1=C[C@@H](CN)[C@H](C(C)C)C[C@H]1Cc1nc2ccc(Cl)cc2[nH]1,-12%[70.6 µM],i,45µM*,50µM*,i
N#Cc1ccc(C(=O)Nc2ccc([C@@H](O)[C@H]3COCC(=O)N3Cc3ccc(F)cc3)cc2)cc1,0%,i,-29%,u,-1%
O=C(NCc1ccco1)c1ccc(-c2ccc(N3CCCCCC3)nc2)cc1,-20%,u,u,40µM*,2%
O=C(C1CCCC1)N1CCC(CCOc2ccccc2F)C1 (configuration not stated),-15%,i,u,u,-21%
NC(=O)c1noc2c1CN(c1cc(-c3ccccc3)nc3ccnn13)CC2,-21%,i,u,45µM*,i[11.5 µM]
CN(CCCN1CCOCC1)Cc1nc(-c2ccc(Cl)cc2)no1,-2%,i,-13%,-20%,i
CCCc1ccc([S+](=O)([O-])N2CCC3(CC2)CNC(=O)C3CO)cc1 (configuration not stated),x,x,-16%,u,x
c1ccc(CC2=NOC3(CCN(Cc4ccccc4)C3)C2)cc1 (configuration not stated),-3%[70.6 µM],i,u,u,i
O=C(NC1CCCCC1)N1Cc2[nH]cnc2C[C@H]1c1nc(-c2ccc3ccccc3c2)no1,0%,25µM*,1%,-5%,i
COCC(=O)N1CCCC(C(=O)N2CCCC(c3nc4ncccc4[nH]3)C2)C1 (configuration not stated),x,x,-14%,-2%,4%
CC1(C(=O)NCc2cccnc2)CCCc2cnc(Nc3ccccc3)nc21 (configuration not stated),5%[70.6 µM],i,u,-28%[172 µM],-16%[88.5 µM]
